# In ChEMBL document CHEMBL1961873, “Compounds: GSK PKIS; Assays: Nanosyn kinase panel” (2012):
# Assays:
# [1] = target: Sphingosine kinase 1 (Homo sapiens) (UniProt Q9NYA1); conditions: at 1 µM;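 also: mean SPHK1 inhibition value reported from the GSK PKIS kinase panel screen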
# [2] = target: T1, Sphingosine kinase 2 (Homo sapiens) (UniProt Q9NRA0); conditions: at 0.1 µM
# T1 sequence (whole entry): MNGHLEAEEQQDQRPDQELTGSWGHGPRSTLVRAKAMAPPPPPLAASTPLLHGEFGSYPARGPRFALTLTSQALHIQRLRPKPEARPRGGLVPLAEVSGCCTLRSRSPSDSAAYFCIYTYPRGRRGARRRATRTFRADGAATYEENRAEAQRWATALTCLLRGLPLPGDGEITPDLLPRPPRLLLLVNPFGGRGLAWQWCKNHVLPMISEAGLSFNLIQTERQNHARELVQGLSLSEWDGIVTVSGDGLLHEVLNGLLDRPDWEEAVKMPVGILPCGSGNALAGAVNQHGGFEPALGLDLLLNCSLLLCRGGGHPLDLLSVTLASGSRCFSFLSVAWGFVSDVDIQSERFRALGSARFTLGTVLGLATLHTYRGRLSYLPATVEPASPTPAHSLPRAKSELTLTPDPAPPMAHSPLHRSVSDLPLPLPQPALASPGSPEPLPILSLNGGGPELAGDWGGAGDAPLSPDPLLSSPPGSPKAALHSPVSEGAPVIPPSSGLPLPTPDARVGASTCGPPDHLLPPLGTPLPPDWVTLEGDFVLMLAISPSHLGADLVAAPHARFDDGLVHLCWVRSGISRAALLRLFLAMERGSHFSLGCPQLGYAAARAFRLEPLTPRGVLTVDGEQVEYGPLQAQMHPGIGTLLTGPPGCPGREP
# [3] = target: T1, Sphingosine kinase 2 (Homo sapiens); conditions: at 1 µM
# [4] = target: Casein kinase II subunit alpha (Homo sapiens) (UniProt P68400); conditions: at 0.1 µM
# Chain of Casein kinase II subunit alpha (Homo sapiens) (P68400 whole entry, looked up): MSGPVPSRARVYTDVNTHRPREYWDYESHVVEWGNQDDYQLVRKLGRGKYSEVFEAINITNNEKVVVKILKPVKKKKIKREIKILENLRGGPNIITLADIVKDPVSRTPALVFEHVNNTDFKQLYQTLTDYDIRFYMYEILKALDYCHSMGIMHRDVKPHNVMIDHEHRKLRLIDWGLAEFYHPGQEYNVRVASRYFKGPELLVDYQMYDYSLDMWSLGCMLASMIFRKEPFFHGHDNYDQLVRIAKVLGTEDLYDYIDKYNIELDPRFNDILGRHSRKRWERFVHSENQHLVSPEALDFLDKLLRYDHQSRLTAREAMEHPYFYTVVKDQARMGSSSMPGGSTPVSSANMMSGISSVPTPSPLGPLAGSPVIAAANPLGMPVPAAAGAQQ
# [5] = target: Casein kinase II subunit alpha (Homo sapiens) (UniProt P68400); conditions: at 1 µM
# [6] = target: T2, Inhibitor of nuclear factor kappa-B kinase subunit alpha (Homo sapiens) (UniProt O15111); conditions: at 0.1 µM
# T2 sequence (whole entry): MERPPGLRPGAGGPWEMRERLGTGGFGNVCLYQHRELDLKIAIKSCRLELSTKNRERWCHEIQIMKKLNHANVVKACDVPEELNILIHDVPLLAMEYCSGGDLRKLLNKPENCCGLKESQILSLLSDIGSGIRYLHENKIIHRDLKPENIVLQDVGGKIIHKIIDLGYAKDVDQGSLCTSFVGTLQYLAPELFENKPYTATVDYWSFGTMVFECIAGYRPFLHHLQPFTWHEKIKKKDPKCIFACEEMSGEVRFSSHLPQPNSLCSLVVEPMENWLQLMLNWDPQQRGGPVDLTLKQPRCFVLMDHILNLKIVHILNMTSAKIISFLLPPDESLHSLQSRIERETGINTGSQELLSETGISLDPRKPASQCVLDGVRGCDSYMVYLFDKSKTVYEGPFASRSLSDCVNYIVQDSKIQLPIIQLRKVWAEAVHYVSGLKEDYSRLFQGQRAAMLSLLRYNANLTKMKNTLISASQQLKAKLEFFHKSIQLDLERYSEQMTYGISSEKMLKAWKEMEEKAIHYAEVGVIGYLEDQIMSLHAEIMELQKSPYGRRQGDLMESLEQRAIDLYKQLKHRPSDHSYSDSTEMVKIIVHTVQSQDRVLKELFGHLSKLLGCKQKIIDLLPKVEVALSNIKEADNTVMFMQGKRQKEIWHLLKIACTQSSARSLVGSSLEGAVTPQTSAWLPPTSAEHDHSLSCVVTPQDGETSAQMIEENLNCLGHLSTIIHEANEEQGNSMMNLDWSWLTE
# [7] = target: T2, Inhibitor of nuclear factor kappa-B kinase subunit alpha (Homo sapiens); conditions: at 1 µM
# [8] = target: T3, Inhibitor of nuclear factor kappa-B kinase subunit beta (Homo sapiens) (UniProt O14920); conditions: at 0.1 µM
# T3 sequence (whole entry): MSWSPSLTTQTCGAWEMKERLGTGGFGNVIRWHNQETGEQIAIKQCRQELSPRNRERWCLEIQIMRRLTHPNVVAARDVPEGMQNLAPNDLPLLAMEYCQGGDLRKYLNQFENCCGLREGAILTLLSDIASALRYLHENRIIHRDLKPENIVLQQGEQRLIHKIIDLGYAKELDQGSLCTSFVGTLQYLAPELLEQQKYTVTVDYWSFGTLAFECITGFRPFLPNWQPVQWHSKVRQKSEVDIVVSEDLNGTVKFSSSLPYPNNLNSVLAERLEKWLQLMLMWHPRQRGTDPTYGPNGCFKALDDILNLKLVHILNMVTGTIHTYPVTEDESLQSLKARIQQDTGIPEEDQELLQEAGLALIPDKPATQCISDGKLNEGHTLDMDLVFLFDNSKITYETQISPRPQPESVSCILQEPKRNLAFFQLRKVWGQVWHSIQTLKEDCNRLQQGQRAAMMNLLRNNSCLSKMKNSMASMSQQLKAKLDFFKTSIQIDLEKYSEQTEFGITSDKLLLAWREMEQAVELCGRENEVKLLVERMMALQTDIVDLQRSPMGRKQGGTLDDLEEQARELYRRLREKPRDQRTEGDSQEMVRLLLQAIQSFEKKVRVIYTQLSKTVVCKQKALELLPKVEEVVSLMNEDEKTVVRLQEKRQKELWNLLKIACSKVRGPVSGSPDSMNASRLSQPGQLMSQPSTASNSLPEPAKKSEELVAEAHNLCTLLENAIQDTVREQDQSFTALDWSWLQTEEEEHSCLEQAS
# [9] = target: T3, Inhibitor of nuclear factor kappa-B kinase subunit beta (Homo sapiens); conditions: at 1 µM
# [10] = target: T4, Inhibitor of nuclear factor kappa-B kinase subunit epsilon (Homo sapiens) (UniProt Q14164); conditions: at 0.1 µM
# T4 sequence (whole entry): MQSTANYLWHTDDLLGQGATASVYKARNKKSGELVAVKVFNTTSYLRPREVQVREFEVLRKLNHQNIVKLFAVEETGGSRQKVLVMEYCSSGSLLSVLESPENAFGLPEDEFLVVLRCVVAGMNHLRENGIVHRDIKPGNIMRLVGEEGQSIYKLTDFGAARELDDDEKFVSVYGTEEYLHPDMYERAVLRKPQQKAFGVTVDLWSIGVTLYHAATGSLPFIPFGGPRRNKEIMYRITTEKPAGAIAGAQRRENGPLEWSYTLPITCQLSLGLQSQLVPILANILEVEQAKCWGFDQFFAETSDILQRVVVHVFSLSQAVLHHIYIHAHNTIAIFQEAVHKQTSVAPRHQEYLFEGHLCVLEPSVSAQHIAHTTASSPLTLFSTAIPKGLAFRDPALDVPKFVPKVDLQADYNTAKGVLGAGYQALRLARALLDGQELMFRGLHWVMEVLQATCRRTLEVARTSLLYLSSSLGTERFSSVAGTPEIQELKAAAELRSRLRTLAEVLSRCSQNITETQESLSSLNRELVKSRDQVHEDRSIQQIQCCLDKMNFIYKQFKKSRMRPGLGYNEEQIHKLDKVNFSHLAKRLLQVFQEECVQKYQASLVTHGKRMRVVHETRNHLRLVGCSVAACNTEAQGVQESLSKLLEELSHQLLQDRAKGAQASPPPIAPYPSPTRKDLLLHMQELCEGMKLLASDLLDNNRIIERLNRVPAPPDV
# [11] = target: T4, Inhibitor of nuclear factor kappa-B kinase subunit epsilon (Homo sapiens); conditions: at 1 µM
# [12] = target: T5, Serine/threonine-protein kinase Nek1 (Homo sapiens) (UniProt Q96PY6); conditions: at 0.1 µM
# T5 sequence (whole entry): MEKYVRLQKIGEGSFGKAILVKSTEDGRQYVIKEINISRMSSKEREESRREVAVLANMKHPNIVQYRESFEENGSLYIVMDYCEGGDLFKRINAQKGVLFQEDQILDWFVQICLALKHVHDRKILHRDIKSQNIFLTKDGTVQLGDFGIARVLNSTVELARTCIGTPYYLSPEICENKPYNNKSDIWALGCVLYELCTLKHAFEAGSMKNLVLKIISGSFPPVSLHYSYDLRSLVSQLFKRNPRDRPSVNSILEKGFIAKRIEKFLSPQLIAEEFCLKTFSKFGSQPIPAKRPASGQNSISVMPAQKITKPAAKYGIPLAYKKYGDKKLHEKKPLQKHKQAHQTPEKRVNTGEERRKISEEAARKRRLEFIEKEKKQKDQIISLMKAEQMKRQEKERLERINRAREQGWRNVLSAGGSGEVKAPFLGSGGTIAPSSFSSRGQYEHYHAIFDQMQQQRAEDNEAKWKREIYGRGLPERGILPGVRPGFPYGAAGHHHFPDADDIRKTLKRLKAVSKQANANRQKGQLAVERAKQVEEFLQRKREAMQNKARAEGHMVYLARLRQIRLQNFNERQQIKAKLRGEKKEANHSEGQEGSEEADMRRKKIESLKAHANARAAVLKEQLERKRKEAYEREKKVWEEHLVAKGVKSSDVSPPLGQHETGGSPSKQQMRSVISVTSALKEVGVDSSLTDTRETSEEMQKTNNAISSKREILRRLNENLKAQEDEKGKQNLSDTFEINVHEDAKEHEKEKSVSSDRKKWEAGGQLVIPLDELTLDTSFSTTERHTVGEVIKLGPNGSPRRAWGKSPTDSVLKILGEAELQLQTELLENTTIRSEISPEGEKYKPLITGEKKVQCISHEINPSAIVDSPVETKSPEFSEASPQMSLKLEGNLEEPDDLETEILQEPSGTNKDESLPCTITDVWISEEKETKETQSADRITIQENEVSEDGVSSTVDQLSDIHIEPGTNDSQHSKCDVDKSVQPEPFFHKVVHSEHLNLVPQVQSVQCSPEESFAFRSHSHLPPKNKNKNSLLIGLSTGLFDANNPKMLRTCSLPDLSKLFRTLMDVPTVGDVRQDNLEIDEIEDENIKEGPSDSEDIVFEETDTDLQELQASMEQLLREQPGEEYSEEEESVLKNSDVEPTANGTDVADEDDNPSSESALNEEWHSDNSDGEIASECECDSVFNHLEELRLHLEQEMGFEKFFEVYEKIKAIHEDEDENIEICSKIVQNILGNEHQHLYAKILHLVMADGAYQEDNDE
# [13] = target: T5, Serine/threonine-protein kinase Nek1 (Homo sapiens); conditions: at 1 µM
# [14] = target: T6, Serine/threonine-protein kinase Nek2 (Homo sapiens) (UniProt P51955); conditions: at 0.1 µM
# T6 sequence (whole entry): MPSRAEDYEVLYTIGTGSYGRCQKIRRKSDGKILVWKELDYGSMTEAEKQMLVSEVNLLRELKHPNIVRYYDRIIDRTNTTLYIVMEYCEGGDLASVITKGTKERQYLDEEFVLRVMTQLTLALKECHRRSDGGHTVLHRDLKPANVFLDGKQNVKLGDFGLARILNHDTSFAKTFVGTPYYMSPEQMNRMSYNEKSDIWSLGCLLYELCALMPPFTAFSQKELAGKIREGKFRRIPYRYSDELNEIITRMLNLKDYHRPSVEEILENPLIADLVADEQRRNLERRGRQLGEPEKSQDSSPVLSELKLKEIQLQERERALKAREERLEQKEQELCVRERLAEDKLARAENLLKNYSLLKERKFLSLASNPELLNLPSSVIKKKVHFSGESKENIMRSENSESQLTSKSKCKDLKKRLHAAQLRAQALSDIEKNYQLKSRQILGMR
# [15] = target: T6, Serine/threonine-protein kinase Nek2 (Homo sapiens); conditions: at 1 µM
# [16] = target: Serine/threonine-protein kinase Nek6 (Homo sapiens) (UniProt Q9HC98); conditions: at 0.1 µM
# Chain of Serine/threonine-protein kinase Nek6 (Homo sapiens) (Q9HC98 whole entry): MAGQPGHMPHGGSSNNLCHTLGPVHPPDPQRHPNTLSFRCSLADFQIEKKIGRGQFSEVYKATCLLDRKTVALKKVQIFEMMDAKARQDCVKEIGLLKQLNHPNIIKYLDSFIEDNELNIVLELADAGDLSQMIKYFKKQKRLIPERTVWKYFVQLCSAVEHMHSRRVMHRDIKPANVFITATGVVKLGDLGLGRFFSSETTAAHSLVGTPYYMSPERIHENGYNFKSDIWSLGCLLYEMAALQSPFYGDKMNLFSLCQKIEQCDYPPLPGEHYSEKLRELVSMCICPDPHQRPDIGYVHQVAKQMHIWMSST
# [17] = target: Serine/threonine-protein kinase Nek6 (Homo sapiens) (UniProt Q9HC98); conditions: at 1 µM
# [18] = target: Serine/threonine-protein kinase Nek7 (Homo sapiens) (UniProt Q8TDX7); conditions: at 0.1 µM
# Chain of Serine/threonine-protein kinase Nek7 (Homo sapiens) (Q8TDX7 whole entry, looked up): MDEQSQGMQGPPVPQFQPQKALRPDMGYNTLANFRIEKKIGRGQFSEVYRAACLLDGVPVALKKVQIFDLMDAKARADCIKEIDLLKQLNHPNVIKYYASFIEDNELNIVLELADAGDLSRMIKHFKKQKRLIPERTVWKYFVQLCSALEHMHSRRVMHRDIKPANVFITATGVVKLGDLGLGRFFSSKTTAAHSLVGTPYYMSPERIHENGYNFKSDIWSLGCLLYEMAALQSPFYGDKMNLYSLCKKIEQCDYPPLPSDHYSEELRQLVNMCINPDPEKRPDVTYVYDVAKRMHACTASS
# [19] = target: Serine/threonine-protein kinase Nek7 (Homo sapiens) (UniProt Q8TDX7); conditions: at 1 µM
# [20] = target: T7, Serine/threonine-protein kinase Nek9 (Homo sapiens) (UniProt Q8TD19); conditions: at 0.1 µM;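 also: reported value is the mean percent inhibition of NEK9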
# T7 sequence (whole entry): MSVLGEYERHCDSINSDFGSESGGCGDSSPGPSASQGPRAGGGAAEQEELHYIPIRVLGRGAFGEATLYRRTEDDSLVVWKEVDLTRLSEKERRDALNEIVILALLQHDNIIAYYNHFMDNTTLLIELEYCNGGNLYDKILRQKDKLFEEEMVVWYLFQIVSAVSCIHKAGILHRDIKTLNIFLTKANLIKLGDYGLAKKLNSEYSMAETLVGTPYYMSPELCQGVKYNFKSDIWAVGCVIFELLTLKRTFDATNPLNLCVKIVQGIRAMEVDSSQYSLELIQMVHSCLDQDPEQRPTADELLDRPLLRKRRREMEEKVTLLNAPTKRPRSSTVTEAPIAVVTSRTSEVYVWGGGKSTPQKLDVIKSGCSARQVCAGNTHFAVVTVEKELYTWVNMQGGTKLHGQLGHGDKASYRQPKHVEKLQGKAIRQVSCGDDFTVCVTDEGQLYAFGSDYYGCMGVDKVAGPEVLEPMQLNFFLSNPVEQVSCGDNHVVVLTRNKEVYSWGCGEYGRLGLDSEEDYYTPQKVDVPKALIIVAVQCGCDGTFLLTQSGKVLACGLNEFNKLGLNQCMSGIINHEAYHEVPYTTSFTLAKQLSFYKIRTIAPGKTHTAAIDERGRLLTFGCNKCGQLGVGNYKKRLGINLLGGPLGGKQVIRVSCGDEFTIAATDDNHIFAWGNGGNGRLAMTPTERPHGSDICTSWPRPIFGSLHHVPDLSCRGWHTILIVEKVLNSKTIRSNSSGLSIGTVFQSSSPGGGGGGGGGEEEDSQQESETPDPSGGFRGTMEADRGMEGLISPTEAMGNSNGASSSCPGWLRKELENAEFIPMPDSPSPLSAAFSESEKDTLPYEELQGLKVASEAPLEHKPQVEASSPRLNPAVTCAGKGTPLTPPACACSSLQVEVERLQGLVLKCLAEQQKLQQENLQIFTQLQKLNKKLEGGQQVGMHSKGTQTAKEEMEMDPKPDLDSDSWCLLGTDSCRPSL
# Chain of Sphingosine kinase 1 (Homo sapiens) (Q9NYA1 whole entry): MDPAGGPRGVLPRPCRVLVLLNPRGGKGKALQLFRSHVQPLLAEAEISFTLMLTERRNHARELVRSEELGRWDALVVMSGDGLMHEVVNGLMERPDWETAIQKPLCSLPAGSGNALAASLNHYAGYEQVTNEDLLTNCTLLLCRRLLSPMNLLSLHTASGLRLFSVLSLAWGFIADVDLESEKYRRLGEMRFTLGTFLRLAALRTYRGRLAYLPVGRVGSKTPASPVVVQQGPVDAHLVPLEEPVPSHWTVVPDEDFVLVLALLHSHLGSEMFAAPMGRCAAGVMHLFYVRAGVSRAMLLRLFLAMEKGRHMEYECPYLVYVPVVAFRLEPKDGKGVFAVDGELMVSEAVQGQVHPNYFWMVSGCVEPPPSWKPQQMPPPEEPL
compound,measurement,setting,value
O=C1NC(=O)C(c2ccccc2Cl)=C1Nc1cccc(O)c1,inhibition,[1],-1.02%
same,inhibition,[2],0.69%
same,inhibition,[3],-0.36%
same,inhibition,[4],0.98%
same,inhibition,[5],0.1%
same,inhibition,[6],3.36%
same,inhibition,[7],1.21%
same,inhibition,[8],3.78%
same,inhibition,[9],3.39%
same,inhibition,[10],1.96%
same,inhibition,[11],5.16%
same,inhibition,[12],1.26%
same,inhibition,[13],2.01%
same,inhibition,[14],3.03%
same,inhibition,[15],3.05%
same,inhibition,[16],1.73%
same,inhibition,[17],-0.89%
same,inhibition,[18],4.66%
same,inhibition,[19],2.35%
same,inhibition,[20],2.76%
